# Experiments:
# Conditions in all cases: concentration: 1 μM, replicates: in singlicate; n = 1
# [1] = tested on: DAPK2
# [2] = tested on: DAPK3
# [3] = tested on: T1, DCAMKL1
# T1 construct: gene DCLK1
# [4] = tested on: T2, DCAMKL2
# T2 construct: gene DCLK2
# [5] = tested on: T3, DCAMKL3
# T3 construct: gene DCLK3
# [6] = tested on: DDR1
# [7] = tested on: DDR2
# [8] = tested on: T4, DLK
# T4 construct: gene MAP3K12
# [9] = tested on: T5, DMPK2
# T5 construct: gene CDC42BPG
# [10] = tested on: DMPK
# [11] = tested on: T6, DRAK1
# T6 construct: gene STK17A
# [12] = tested on: T7, DRAK2
# T7 construct: gene STK17B
# [13] = tested on: DYRK1A
# [14] = tested on: DYRK1B
# [15] = tested on: DYRK2
# [16] = tested on: EGFR
# [17] = tested on: EIF2AK1
# [18] = tested on: EPHA1
# [19] = tested on: EPHA2
# [20] = tested on: EPHA3
# 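Also: KINOMEscan kinase panel screen.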
SMILES,%Inh [1] [%],%Inh [2] [%],%Inh [3] [%],%Inh [4] [%],%Inh [5] [%],%Inh [6] [%],%Inh [7] [%],%Inh [8] [%],%Inh [9] [%],%Inh [10] [%],%Inh [11] [%],%Inh [12] [%],%Inh [13] [%],%Inh [14] [%],%Inh [15] [%],%Inh [16] [%],%Inh [17] [%],%Inh [18] [%],%Inh [19] [%],%Inh [20] [%]
O=C(Nc1n[nH]c2nc(-c3nccs3)c(Br)cc12)C1CCCC1 [SB-742609],0,5,9,16,0,0,11,14,0,0,4,0,16,15,35,32,0,17,9,0
Fc1cccc(COc2nnc(-c3ccc4c(c3)CCO4)o2)c1,0,0,9,0,0,0,12,0,0,0,6,33,44,65,3,6,0,0,0,0
Cc1ccc(C(=O)Nc2ccc(Nc3ccnc4cc(-c5ccccn5)ccc34)cc2O)cc1.Cl [GW440146],0,13,0,0,16,12,10,47,0,0,0,11,18,0,0,32,0,4,0,0
COc1cc2ncnc(Nc3ccc4nc(-c5ccccc5)[nH]c4c3)c2cc1OC.Cl [GW282450],15,13,8,0,0,0,0,7,0,0,0,0,13,0,19,59,6,10,0,31
O=S(=O)(c1ccc(-c2ccnc3[nH]ccc23)cc1)N1CCCC1 [GSK846226],48,76,23,0,0,0,0,0,15,3,73,0,21,11,35,33,0,5,0,11
CC1=C(C(=O)Nc2cc3cn[nH]c3cc2F)C(c2ccc(C(F)(F)F)cc2)CC(=O)N1 (stereo not drawn) [GSK429286],0,24,4,7,39,3,0,0,0,0,0,12,21,0,0,33,0,22,14,0
Cl.Oc1ccc(-c2nc(-c3ccccc3)[nH]c2-c2ccncc2)cc1 [SB-428218],0,31,6,15,7,9,59,58,0,0,0,0,17,0,0,31,5,55,1,0
C[C@@H]1CCCCN1c1cc(-c2ccc3c(N)n[nH]c3c2)nc(N)n1 [GSK2258759],0,19,2,0,0,0,0,21,0,0,96,0,0,0,10,18,0,8,0,7
CCCc1ccc(S(=O)(=O)NC2CCN(c3ccnc(Nc4ccc(F)cc4)n3)C2)cc1 (stereo not drawn) [GSK1379715],0,7,10,0,0,0,7,0,0,0,0,0,23,0,0,0,12,8,12,0
COc1ccc2nc(-c3cccc(C)n3)nc(Nc3ccncc3)c2c1 [GSK204919],0,22,5,26,0,58,5,8,91.1,0,0,0,24,0,0,20,0,0,20,0
O=C(Nc1ccc2c(c1)OCO2)NC1CCN(c2ccnc(Nc3ccc(F)cc3)n2)C1 (stereo not drawn) [GSK1379724],0,0,0,7,32,0,52,24,9,0,0,0,27,0,3,0,0,18,16,0
CN(C)CCN(C)C(=O)c1cc(-c2ccncc2)c(-c2ccc(Cl)c(O)c2)o1.Cl.Cl [SB-710397],0,33,56,9,0,34,38,34,47,0,23,0,9,0,0,30,0,45,5,0
Cc1ccc(NC(=O)Nc2cccc(Cl)c2)cc1-c1ccc(C(=O)Nc2ccncc2)cc1 [GSK1398468],0,22,17,0,0,99.7,72,25,8,0,0,0,1,21,0,24,0,6,3,0
Cn1cncc1-c1ccc2ncnc(Nc3ccc(OCc4ccccc4)cc3)c2c1 [GW320571],0,56,0,0,31,18,4,35,0,9,6,0,12,3,0,99.3,96.7,25,17,0
COc1ccc(CNC(=O)NC2CCN(c3ccnc(Nc4cc(OC)c(OC)c(OC)c4)n3)C2)cc1 (stereo not drawn) [GSK1379748],0,10,5,0,0,1,45,100,2,0,10,0,6,32,0,31,0,1,14,0
COc1cc2nccc(Nc3ccc(NC(=O)c4ccc(C)cc4)c(O)c3)c2cc1OC.Cl [GW440132],8,19,8,7,16,0,5,6,0,0,0,0,11,7,18,0,0,17,8,0
COc1cc(Nc2nccc(N3CCC(NC(=O)Nc4cc(C)ccc4C)C3)n2)cc(OC)c1OC (stereo not drawn) [GSK1379762],0,7,0,12,0,43,10,30,22,0,0,0,25,16,19,63,0,22,8,0
CS(=O)(=O)c1ccc(-c2c(-c3ncn[nH]3)sc(N3CCOCC3)c2C#N)cc1,0,0,19,23,19,0,18,53,15,0,8,0,1,0,14,12,21,24,19,0
Cc1ccccc1-n1cnc2c(N)ncnc21 [SKF-97510],10,12,0,0,0,11,0,0,0,0,0,47,0,0,0,0,0,0,0,0
O=C(Nc1ccccc1)Nc1cccc(Oc2ccc3nccn3n2)c1,0,0,0,0,69,97.8,1,0,0,4,0,1,0,45,0,33,0,14,30,34
Cc1ccc(NC(=O)Nc2cc(C(C)(C)C)nn2-c2ccccc2)cc1 [GSK1014915],0,18,2,25,5,90.7,88,18,0,3,0,1,33,11,3,38,0,7,7,0
